Source: PubChem BioAssay (National Center for Advancing Translational Sciences (NCATS))
IMPase Li inh: cell-permeable IMPase inhibitors with lithium potentiation | CHO-M1 cells, IP1 TR-FRET (IP-One), carbachol + lithium | Potency, µM (titrated, usually from 59.4 µM), for inactives: at the top dose activity, negative = IMPase inhibition, most hits filed as inhibitors | actives 0.35% (n = 210,000);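 further: IP1 builds up when IMPase is blocked and the TR-FRET signal falls; plate controls were basal vehicle for no effect and high inhibitor control for full effect; nearly all actives have a fitted effect of over 50% in size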
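Test compounds were applied to CHO-M1 cells previously cultured for 16–30 h at 2000 per well. A small lithium amount accompanied them; after 30 min at 37C, IP1 was quantified by TR-FRET.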
Luc counter: blocks Kinase-Glo luciferase, a counter-screen artifact; Kinase-Glo luciferase, ATP luminescence, 8 min; Potency, µM (highest dose often 38.3 µM), without a hit: top-dose activity change, negative = inhibition, most hits filed as inhibitors; actives 0.28% (n = 200,000); AID 1379; further: nearly all actives have a fitted effect of over 60% in size
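Light output from Kinase-Glo luciferase with luciferin and 10 uM ATP in 50 mM imidazole pH 7.2, KCl, MgCl2, Tween 20, BSA; compound pin-delivered, 8-min ambient incubation, then luminescence read.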
ERK EGF inh: EGF-driven ERK pathway inhibition; Potency, µM (top dose mostly 11.5 µM), for inactives: at the highest dose activity change, negative = inhibition, actives largely listed as inhibitors; HEK293-V1b, EGF-stimulated phospho-ERK AlphaScreen; AID 1454; actives 0.41% (n = 130,000);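 further: plate controls were stimulated vehicle wells for no effect and unstimulated vehicle basal for full effect; nearly all actives have a fitted effect of over 55% in size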
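Phospho-ERK1/2 measured by AlphaScreen (SureFire) after 5 min 25 nM EGF stimulation of V1b-expressing HEK293 cells preincubated 30 min at 37C with titrated compounds; data scaled to DMSO and EGF controls, Hill-fitted AC50.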
NPSR antag: neuropeptide S receptor (human) antagonism, cAMP; Potency, µM (series often up to 38.3 µM), for inactives: top-dose activity change, negative = inhibition, usual class: inhibitors; CHO-NPSR cells, cAMP TR-FRET, antagonist mode; actives 1% (n = 220,000); further: nearly all actives have a fitted effect of over 50% in size
Target sequence (Q6W5P4 whole entry, looked up): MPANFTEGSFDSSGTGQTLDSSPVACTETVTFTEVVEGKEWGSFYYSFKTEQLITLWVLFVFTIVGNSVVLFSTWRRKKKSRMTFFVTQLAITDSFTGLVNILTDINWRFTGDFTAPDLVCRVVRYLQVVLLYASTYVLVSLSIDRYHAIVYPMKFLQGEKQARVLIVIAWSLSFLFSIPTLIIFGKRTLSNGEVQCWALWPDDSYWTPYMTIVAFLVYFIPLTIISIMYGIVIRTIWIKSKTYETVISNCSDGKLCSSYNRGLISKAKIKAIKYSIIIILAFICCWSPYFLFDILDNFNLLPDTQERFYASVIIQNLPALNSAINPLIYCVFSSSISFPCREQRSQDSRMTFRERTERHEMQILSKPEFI
Active calls of the source: *; ? = inconclusive; nt = not tested or not shown; [ ] = dose if it differs, or a comment. This is a sample that favours compounds with a hit; in the whole collection about 1.1% have one here. The call rests on the fitted dose curve; in most records, active means well fitted curve in the direction sought with a large enough effect; inconclusive means small, poorly fitted or top-dose-only effect, or another doubt; inactive means no such curve, though single readings can be large; an effect the other way counts as inactive or inconclusive. Unless noted, on the % scale 0 is the no-effect control and ±100 the full control effect; potency means the concentration at half of the fitted maximal effect.

SMILES	IMPase Li inh	Luc counter	ERK EGF inh	NPSR antag
CC[C@H]1[C@@H]2C=C[C@@H]3[C@H]4C/C=C\C(=O)NCCC[C@@H]5NC(=O)C(=C5O)C(=O)CC[C@@H]4C[C@@H]3[C@H]2C[C@H]1C	-5%	nt	nt	nt
CS(=O)(=O)c1nc(-c2ccccc2)cc(C(F)(F)F)n1	19%	0%	6%	10µM*
CCSc1nnc(NC(=O)c2ccc3ccccc3n2)s1	0%[38.3 µM]	3%	nt	7.9µM*
c1ccc(-c2ccccn2)nc1	-2%	0%	1%	16%
COc1cc(NC(=O)c2cc(-c3ccco3)on2)c(OC)cc1Cl	11µM*	0%	nt	8%[46.1 µM]
O=C(COC(=O)c1cccs1)c1ccc2ccccc2c1	20%	-18%	9%	-8%[46.1 µM]
CC[N+](C)(CC)CCN1C(=O)c2ccccc2S1(=O)=O	-9%	-3%[7.66 µM]	nt	nt
Oc1ccc(/C=N/NC(=S)N/N=C/c2ccc(O)cc2)cc1	-2%	4.5µM*	28%	-1%
COc1ccc(-c2c([C@H]3[C@H]4C=CC[C@@H](C)[C@@H]4C(=O)N3Cc3ccccc3)ccc3ccccc23)cc1OC	nt	nt	-2%[57.5 µM]	6.3µM*
O=C(N/N=C/c1ccc(OCc2ccc(F)cc2)cc1)c1ccccc1	17%	3%	3%	-5%
O=C(COc1ncnc2c(Cl)cc(Cl)cc12)NC1CCCCCC1	22µM*	0%	nt	4%[46.1 µM]
COc1ccccc1CCNC(=O)c1cc(-c2ccccn2)nc2ccc(Br)cc12	13µM*	-1%	-11%	?
CCN(CC)Cc1c(O)ccc2c(C)c(CC(=O)OC)c(=O)oc12	10µM*	-5%	nt	10%[46.1 µM]
O=C1NC(=O)c2cc(Nc3ccccc3)c(Nc3ccccc3)cc21	20%	-2%	?	13µM*
COc1ccc(-c2noc(-c3ccccc3Cl)n2)cc1OC	8.9µM*	-20%	nt	-9%[46.1 µM]
CC1=NN(c2nc3ccccc3[nH]2)C(=O)/C1=C/N(C)C	1%	1.6µM*	3%	0%
NC(=O)c1ccccc1N/C=C/C(=O)c1ccc(Cl)cc1Cl	-10%[38.3 µM]	11µM*	nt	-7%[46.1 µM]
O=C(O)c1cc(-c2ccc3cc4c(cc3c2)OCO4)nc2ccccc12	-1%	-3%[7.66 µM]	nt	nt
S=c1nc[nH]c2c1[nH]c1ccccc12	4.5µM*	2%	nt	?
COc1ccc(N2CSC3=C(C#N)C(c4cccs4)CC(=O)N3C2)cc1 (centres undefined)	13µM*	-9%	nt	-27%[7.67 µM]
Cc1nn(C)cc1/C=N/NC(=S)Nc1ccccc1	-12%[38.3 µM]	-14%	nt	2µM*
c1ccc(-c2cnc(-c3ccc(-c4ncc(-c5ccccc5)o4)cc3)o2)cc1	-9%	-3%[7.66 µM]	nt	nt
CCN(CC)c1ccc2c(C)c(Cl)c(=O)oc2c1	-4%	0%	-7%	-14%
COc1ccc(Nc2ccnc(Nc3ccc(OC)cc3)n2)cc1	11%	1%	35µM*	11%
Nc1nc2c(ncn2[C@@H]2C=C[C@@H](CO)C2)c(=O)[nH]1	-7%	-2%[7.66 µM]	nt	nt
SMILES	IMPase Li inh	Luc counter	ERK EGF inh	NPSR antag
OC(CNCCc1ccc(C(F)(F)F)cc1)COc1cccc2ccccc12 (centres undefined)	17%	0%	?	?
CN(/N=C/c1ccc([N+](=O)[O-])o1)c1ccccc1	8%	-5%	25µM*	-4%
CC(C)(C)NC(=O)C(c1ccc(O)cc1)N(C(=O)Cn1nnc(-c2ccc(F)cc2)n1)c1ccccc1F (centres undefined)	6%	1%	-3%	13µM*
S=C=Nc1cccc(NC(=S)NCCCCNC(=S)Nc2cccc(N=C=S)c2)c1	-15%	1%	-4%	nt
COc1ccc(-c2nc(NC(=O)c3ccc(OCC(=O)Nc4ccc(F)cc4)c(OC)c3)sc2C)cc1	?	-1%	1%	10µM*
Cc1ccc(C)c(CN2C(=O)c3ccccc3S(=O)c3ccc(C(=O)N4CCN(c5ccccn5)CC4)cc32)c1 (centres undefined)	20%	3%	-4%	7.9µM*
Cc1ccc(-c2nn(-c3ccccc3)cc2/C=C2\SC(=S)N(CC(=O)O)C2=O)cc1	nt	nt	?	13µM*
NC(N)=NNC(=O)C(=O)O	-4%	-5%[7.66 µM]	nt	nt
COc1ccc(N=Cc2sc(O)c3ccccc23)cc1	42%[38.3 µM]	-8%	nt	13µM*
O=[N+]([O-])c1ccc(N=Nc2c(Cl)cc(O)cc2Cl)cc1	nt	nt	?	7.9µM*
COc1cc(OC)c2cc(-c3ccncc3)cnc2c1	-15%	-14%	8%	nt
CCOC(=O)c1sc(=NC(=O)c2ccc(Cl)s2)n(C)c1C	-3%	-2%	-6%	-52%
COCCCN1C(=O)C(=O)/C(=C(/O)c2ccc(OC(C)C)c(C)c2)C1c1ccncc1 (centres undefined)	10µM*	3%	nt	18%[46.1 µM]
Cc1cc(NC(=O)c2ccccc2)sc1C	-8%[38.3 µM]	11µM*	nt	-5%[46.1 µM]
Cn1cccc1C(=O)C(=O)Nc1cc(Cl)cc(Cl)c1	14µM*	11µM*	nt	-14%[46.1 µM]
Cc1c(C(=O)NN2CCCCC2)nn(-c2ccc(Cl)cc2Cl)c1-c1ccc(I)cc1	nt	-1%	-6%	10µM*
CN(C)S(=O)(=O)c1cccc(-c2csc(N/N=C/c3ccco3)n2)c1	nt	nt	22µM*	-1%
CN1CCN(c2ccncc2S(=O)(=O)N2CCN(C)CC2)CC1	0%	1%[7.66 µM]	nt	nt
CC(C)(C)c1ccc(OCc2ccc(C(=O)N/N=C/c3ccc(O)c(O)c3)cc2)cc1	7%	0%	3%	13µM*
Cn1c(C(=O)N2CCN(C(=O)c3ccco3)CC2)cc2c(=O)n3ccccc3nc21	10µM*	-2%	nt	12%[46.1 µM]
Cc1cccc(CNc2ncnc3ccc(-c4cccnc4)cc23)c1	32%	-2%	8.9µM*	nt
C=C1C(=O)C=C2CN(C(=O)c3ccccc3)[C@@](Cc3ccc(OC)cc3)(C(=O)OC)[C@@H]12	21%	-5%	13µM*	nt
Cc1ccc(C(=O)N/N=C/c2ccc(-c3cccc(Cl)c3)o2)cn1	nt	nt	?	27%
Cc1ccc(-c2nc3ncccc3o2)cc1NC(=O)CC(C)C	-10%	-3%	-4%	16%
Cc1cc(C)c2nc3c(c([C@H](O)C4CCCCN4)c2c1)CC/C3=C/c1ccc(Cl)cc1 (some centres undefined)	2%	-5%[7.66 µM]	nt	nt
C[C@@H](CCc1ccccc1)NC[C@H](O)c1ccc(O)c(C(N)=O)c1	-2%	-3%[17.1 µM]	13%[25.7 µM]	nt
COC(=O)CC[C@@H](C)[C@@H]1CC[C@@H]2[C@@H]3CC[C@H]4C[C@@H](O)CC[C@@]4(C)[C@@H]3CC[C@]21C	25%	-2%[7.66 µM]	nt	nt
CC1=NN(c2ccccc2)C(=O)/C1=C\C=C1/N(C)c2ccccc2C1(C)C	4%	-9%	13µM*	-33%
O=C(CNC(=S)NC(=O)c1ccc(Cl)cc1)c1ccccc1	10µM*	-1%	12%	-4%
Cc1ccccc1Nc1ncc(C#N)c(N)n1	nt	nt	10%[57.5 µM]	-8%
